Assay [1] is described as follows: qHTS Assay for Identifying Gametocytocidal Compounds (AID 743244).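 Note: % is set by controls: 0 for no effect and ±100 for the full control effect; actives lower the fluorescent signal which means gametocytes are killed.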 The conditions noted are these: P. falciparum 3D7 stage III-V gametocytes, alamarBlue, 72 h; max response: stronger effect = lower value. The essentials: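 A resazurin-based viability read-out was applied to mature P. falciparum gametocytes: 72 h compound treatment, then 24 h dye incubation, with falling fluorescence signalling gametocytocidal effect.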
For orientation: qHTS replaces the single test concentration by a dilution series.

Assay [2] in a line: qHTS profiling of the MIPE4 collection as inhibitors of Plasmodium falciparum (3D7) proliferation (AID 743344; call rule not given here;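 note: scaled between DMSO vehicle wells and 0.29 µM artemisinin as full inhibition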). The conditions noted are these: P. falciparum 3D7 in erythrocytes, SYBR Green DNA fluorescence, 72 h; at 28.5 µM (top of the series) unless noted. The method in brief: (§1)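 Erythrocytes infected with P. falciparum (0.3% parasitemia, 2.5% hematocrit) incubated with compounds 72 h at 37 C, 5% CO2. Lysis with saponin/Triton buffer containing SYBR Green I, overnight at room temperature in the dark; DNA fluorescence (485/535 nm) normalised to 0.29 uM artemisinin and DMSO.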

Assay [3] is described as follows: qHTS profiling of the MIPE4 collection as inhibitors of Plasmodium falciparum (DD2) proliferation (AID 743345; call rule not given here). The conditions noted are these: P. falciparum Dd2 in erythrocytes, SYBR Green DNA, 72 h; at 28.5 µM (top of the series) unless noted. The method in brief: as §1
Assay [4] is described as follows: qHTS profiling of the MIPE4 collection as inhibitors of Plasmodium falciparum (DD2) proliferation (Rep 2) (AID 743346; call rule not given here). To be noted: P. falciparum Dd2 in erythrocytes, SYBR Green DNA, 72 h; at 28.5 µM (top of the series) unless noted. The method in brief:
as §1

Assay [5] in a line: qHTS profiling of the MIPE4 collection as inhibitors of Plasmodium falciparum (HB3) proliferation (AID 743347; call rule not given here;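 note: plate controls were DMSO vehicle wells for no effect and artemisinin wells for full effect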). To be noted: P. falciparum HB3 in erythrocytes, SYBR Green DNA, 72 h; at 28.5 µM (top of the series) unless noted. The method in brief:
as §1

Assay [6] is described as follows: High-throughput drug toxicity screening in the BPDCN cell line Gen2.2 (AID 1224824; call rule not given here;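 note: cells exposed to compounds for 48 h before reading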). The conditions noted are these: Gen2.2 BPDCN cells; at 45.8 µM (top of the series) unless noted. The method in brief: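 Gen2.2 cells (500/well) in phenol red-free RPMI with 10% FBS were exposed to compounds for 48 h at 37 °C, 5% CO2. Viability was read by CellTiter-Glo luminescence and normalized to DMSO (100%) and 9.2 uM bortezomib (0%).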

Assay [7] in a line: High-throughput drug toxicity screening in the BPDCN cell line Cal-1 (AID 1224825; call rule not given here). The conditions noted are these: Cal-1 BPDCN cell viability, qHTS; at 45.8 µM (top of the series) unless noted. The essentials:
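500 Cal-1 cells/well, RPMI + glutamine + 10% FBS (phenol red-free); cpd added by pin tool; 48 h, 37C, 5% CO2; CTG 15 min RT, lumi read. Normalised: DMSO 100%, bortezomib 9.2 uM 0%.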

Assay [8] is described as follows: qHTS assay for measurement of the activity of small molecule inhibitors on Zika virus induced Caspase-3 activity in human iPSC derived neural progenitor cells (hNPCs) (AID 1224857). Note: nearly all actives have a fitted effect of over 65% in size. Note: potency is the fitted concentration of half-maximal effect. The method in brief:
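Quantitative HTS format: human iPSC neural progenitors, 1 h compound pretreatment, ZIKV 2 FFU/cell for 6 h at 37 C. Percent inhibition derived from luminescent caspase-3/7 signal between uninfected and infected controls.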

A short description of assay [9]: qHTS assay for measurement of the activity of small molecule inhibitors on Zika virus induced Caspase-3 activity in human astrocytoma cells (AID 1224859).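 Note: plate controls were ZIKV-infected untreated cells for no effect and uninfected cells for full effect.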 The method in brief: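 Readout is luminescence from Caspase-Glo 3/7 added after a 6 h ZIKV infection (2 FFU/cell) of compound-pretreated (1 h) SNB-19 cells; data expressed as % inhibition versus uninfected and infected wells.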

The nature of assay [10]: qHTS Screen of the MIPE 4.0 Collection Against Ewings Sarcoma (RDES) (AID 1259252). Note: nearly all actives have a fitted effect of over 35% in size. Note: potency is the fitted concentration of half-maximal effect. The essentials:
(§2)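 CellTiter-Glo luminescence after 48 h compound exposure (titration) gave viability; percent activity used DMSO-treated cells as no inhibition and medium-only wells as full inhibition. Cells grown in RPMI/5% FBS, dosed 4 h post-seeding.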

A short description of assay [11]: qHTS assay for small molecule agonists of the antioxidant response element (ARE) signaling pathway measured by Nrf2-dependant transcriptional activity - cell viability counter screen (AID 720653; active = well fitted curve in the direction sought with a large enough effect in the repeat runs; an effect the other way counts as inactive or inconclusive; note: % is set by controls: 0 for no effect and ±100 for the full control effect). To be noted: ARE-bla HepG2 viability, CellTiter-Glo ATP luminescence, 16 h; max response: stronger effect = lower value. The method in brief: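 Cytotoxicity counter screen: intracellular ATP quantified by CellTiter-Glo luminescence in the same ARE-bla HepG2 plates, after 16 h compound exposure and a 2 h beta-lactamase substrate step.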

Assay [12] in a line: qHTS assay for cell viability of HEK293 cells (AID 743288). Note: % is set by controls: 0 for no effect and ±100 for the full control effect; nearly all actives have a fitted effect of over 50% in size. The conditions noted are these: ATP luminescence (CellTiter-Glo), 18 h; max response: stronger effect = lower value. The method in brief: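 Parental HEK293 cells were seeded at 2,000 cells/well, rested at least 5 h at 37 C, then exposed to compounds in DMSO for 18 h at 37 C. Viability was read as ATP-dependent luciferase luminescence after 30 min at room temperature.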

Assay [13] can be described thus: qHTS assay for cell viability of the p53RE-bla HCT-116 cell line (AID 743292). Note: % is set by controls: 0 for no effect and ±100 for the full control effect; nearly all actives have a fitted effect of over 55% in size. The method in brief: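 In this qHTS counter-screen, metabolically competent p53RE-bla HCT-116 cells were counted via their ATP content. Compounds were applied for 16 h at 37 C and luciferase-coupled luminescence was measured.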
Assay [14] in a line: qHTS Screen of the MIPE 4.0 Collection Against Ewings Sarcoma (TC71) (AID 1259253). Note: nearly all actives have a fitted effect of over 40% in size. Note: potency is the fitted concentration of half-maximal effect. The essentials:
as §2

Assay [15] has as its target T1, Hexokinase-4 (Homo sapiens) + Glucokinase regulatory protein (Homo sapiens) (UniProt P35557+Q14397). The experiment in a line: qHTS assay for inhibitors of recombinant human GCK-GKRP interaction: Diaphorase-coupled assay (AID 743205). The essentials: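 GST-GCK (10 nM) with FLAG-GKRP (10 nM), 5 mM glucose and 0.4 mM ATP in pH 7.6 Hepes; compounds preincubated 20 min with substrate. G6PDH/diaphorase coupling converts resazurin to resorufin, read kinetically (ex 525/em 590 nm) for 30 min.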

Assay [16] concerns the target T1, Hexokinase-4 (Homo sapiens) + Glucokinase regulatory protein (Homo sapiens). The assay is described as follows: qHTS assay for inhibitors of recombinant human GCK-GKRP interaction: ADP-Glo assay (AID 743206).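 Note: plate controls were DMSO plus enzyme for no effect and no enzyme for full effect.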 The essentials: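 GST-GCK and FLAG-GKRP (15 nM each in the dispensed mix, with 2 uM S6P) react with 0.4 mM ATP and 5 mM glucose (final) in Hepes pH 7.6 for 60 min at room temperature. ADP is measured by ADP-Glo luminescence.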

Assay [17] has the same target. The experiment in a line: qHTS assay for inhibitors of recombinant human GCK-GKRP interaction: HTRF assay (AID 743207).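 Note: 0% = DMSO with GCK present and -100% = DMSO wells lacking GCK.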 The essentials: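 GST-GCK and FLAG-GKRP (5 nM each) were combined with 2 uM S6P in pH 7.1 Hepes/MgCl2/KCl/DTT buffer, then compound and anti-FLAG XL665/anti-GST K antibodies were added. After 60 min at room temperature, HTRF 665/615 nm emission was read.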

Assay [18] can be described thus: qHTS Screen of the MIPE 4.0 Collection Against Ewings Sarcoma (EW8) (AID 1259255). Note: potency is the fitted concentration of half-maximal effect; nearly all actives have a fitted effect of over 35% in size. The essentials:
as §2

These results are taken from PubChem BioAssay (NCATS).

Several values for one entry are separate records, joined by “and”; a condition that tells them apart may be missing. Equal values may be shown once. Inconclusive results are not listed. The source holds several records for some structures; these can differ, active in one and inactive in another. Activity calls are given as the source filed them. Unless noted, calls come from the whole dose curve; as a rule, active = well fitted curve in the direction sought with a large enough effect; inconclusive = small, poorly fitted or top-dose-only effect, or another doubt; inactive = no such curve, though single readings can be large; an effect the other way counts as inactive or inconclusive.

T1 sequence (P35557 whole entry, looked up): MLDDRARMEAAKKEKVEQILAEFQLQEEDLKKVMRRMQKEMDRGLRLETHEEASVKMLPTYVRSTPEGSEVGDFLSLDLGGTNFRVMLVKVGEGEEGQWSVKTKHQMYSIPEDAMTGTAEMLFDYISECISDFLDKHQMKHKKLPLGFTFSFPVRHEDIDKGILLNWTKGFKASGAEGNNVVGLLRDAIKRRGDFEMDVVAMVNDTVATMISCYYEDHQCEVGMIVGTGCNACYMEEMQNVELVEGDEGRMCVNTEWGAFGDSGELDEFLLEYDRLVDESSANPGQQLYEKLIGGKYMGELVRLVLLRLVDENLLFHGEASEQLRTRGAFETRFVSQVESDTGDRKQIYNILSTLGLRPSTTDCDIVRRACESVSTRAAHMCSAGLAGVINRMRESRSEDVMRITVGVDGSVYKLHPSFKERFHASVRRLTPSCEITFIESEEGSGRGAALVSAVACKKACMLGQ
T1 sequence (Q14397 whole entry, looked up): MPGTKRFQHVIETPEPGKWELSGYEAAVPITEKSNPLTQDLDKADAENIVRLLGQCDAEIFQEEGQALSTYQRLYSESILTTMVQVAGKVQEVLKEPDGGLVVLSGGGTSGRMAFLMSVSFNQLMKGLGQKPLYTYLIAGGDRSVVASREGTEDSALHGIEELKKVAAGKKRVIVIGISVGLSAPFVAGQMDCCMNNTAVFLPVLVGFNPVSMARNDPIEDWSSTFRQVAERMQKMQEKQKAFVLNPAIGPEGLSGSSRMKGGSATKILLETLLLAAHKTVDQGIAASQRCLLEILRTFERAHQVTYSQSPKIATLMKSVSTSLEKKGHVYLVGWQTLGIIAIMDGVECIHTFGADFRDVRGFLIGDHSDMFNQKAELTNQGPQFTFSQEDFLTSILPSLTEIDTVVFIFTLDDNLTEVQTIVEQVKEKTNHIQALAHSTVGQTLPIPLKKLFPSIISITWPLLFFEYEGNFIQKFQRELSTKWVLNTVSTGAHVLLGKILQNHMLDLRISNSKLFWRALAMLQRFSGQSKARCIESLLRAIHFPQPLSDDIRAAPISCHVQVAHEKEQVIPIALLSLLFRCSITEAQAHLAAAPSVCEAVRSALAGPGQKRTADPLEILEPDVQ

As for `Cc1cccc(CN2CCN(C(c3ccccc3)c3ccc(Cl)cc3)CC2)c1` (stereo not drawn), in assay [1], the max response was 0.914% (inactive). Further, the parasite growth, % of DMSO control in assay [2] turned out to be 6.23%. In addition, the parasite growth remaining, % of DMSO control (lower = more inhibition) in [3] was found to be 7.56%. In [4], this molecule came in with a parasite growth, % of control (lower = inhibition) of 22.6%. The molecule further gave a growth, % of control in assay [5] of 9.08%. Moreover, the cell viability, % of control (lower = more cytotoxic) in [6] worked out at 156%. Moreover, the viability (% of control) in assay [7] came out at 94%. Besides, the Potency result in [8] and in assay [9] was “inactive” throughout. The Potency in assay [10] was 20.9 µM (active).

In the case of `CCCc1cc(=O)[nH]c(=S)[nH]1`, the max response in assay [11] is -7.93% (inactive) and 7.26% (inactive); in [1] it was 1.36% (inactive); in assay [12], -1.41% (inactive) and 0.952% (inactive). Also, the Potency result in assay [13], in [8], in assay [9], in [10] and in assay [14] was “inactive” in each case. For the same molecule, the parasite growth, % of DMSO control in assay [2] came out at 95.4%. The molecule also gave a parasite growth remaining, % of DMSO control (lower = more inhibition) in assay [3] of 93.3%. The molecule also had a parasite growth, % of control (lower = inhibition) in assay [4] of 78.2%. Further, the growth, % of control in assay [5] was 103%. The cell viability, % of control (lower = more cytotoxic) in assay [6] amounted to 62.4%. Further, the viability (% of control) in [7] came to 14.9%.

`C[C@H](Cc1ccc(O)c(O)c1)[C@@H](C)Cc1ccc(O)c(O)c1`: the result in assay [15], in assay [16] and in assay [17] was inactive. For the same molecule, in [1], the max response was 4.03% (inactive). The molecule also had a parasite growth, % of DMSO control in [2] of 15.1%. The molecule further had a parasite growth remaining, % of DMSO control (lower = more inhibition) in assay [3] of 17.2%. This molecule came in with a parasite growth, % of control (lower = inhibition) in [4] of 16.4%. The same molecule returned a growth, % of control in assay [5] of 20.7%. Further, in [6], the cell viability, % of control (lower = more cytotoxic) turned out to be 7.79%. Moreover, the viability (% of control) in assay [7] amounted to 5.77%. Besides, the Potency result in assay [8] was “inactive and 26.4 µM (active)”; in assay [14], 13.2 µM (active); in [18], 16.6 µM (active). Further, the Potency result in assay [9] is “inactive”.

Regarding `O=C(NOCC1CC1)c1ccc(F)c(F)c1Nc1ccc(I)cc1Cl`, the parasite growth, % of DMSO control in assay [2] worked out at 24.6%. The parasite growth remaining, % of DMSO control (lower = more inhibition) in [3] was found to be 91.6%. Moreover, in assay [4], the parasite growth, % of control (lower = inhibition) is 56.1%. This molecule also showed a growth, % of control in [5] of 63.7%. Further, the cell viability, % of control (lower = more cytotoxic) in assay [6] is 6.36%. In assay [7], the viability (% of control) was determined as 7.67%. In addition, the Potency entry in [8] and in [9] was “inactive” each time. In addition, the Potency in assay [10] and in [14] was 20.9 µM (active) in each case.
